Results on 16 compounds are retold here after PubChem BioAssay.

The nature of test [1]: compound effects on lung adenocarcinoma cell viability – A549, calcein-AM fluorescence, 48 h, basal, profiling panel (AID 1162). To be noted: higher = more signal.
Test [2] is described as follows: compound effects on differentiated 3T3-L1 adipocyte viability – cell-based, 3T3-L1 adipocytes, calcein-AM fluorescence, 48 h, basal, profiling panel (AID 1163). To be noted: 3T3-L1 adipocytes viability, higher = more signal.
A short description of test [3]: compound effects on hepatocellular carcinoma cell viability – HepG2, calcein-AM fluorescence, 48 h, basal, profiling panel (AID 1164). To be noted: higher = more signal.
Test [4] in a line: compound effects on multiple myeloma cell viability – MM1S, calcein-AM fluorescence, 48 h, basal, profiling panel (AID 1165).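 Also: viability of MM1S multiple myeloma cells under basal unstimulated conditions.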 To be noted: higher = more signal.
A short description of test [5]: calcein-AM signal in unstimulated myeloma cells – cell-based, calcein-AM fluorescence, 48 h, PK04 Diversity Set, profiling panel (AID 1166).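 Also: cells grown under basal conditions without added stimulus.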 The conditions noted are these: higher = more signal; RPMI8226 myeloma viability, calcein-AM fluorescence, 48 h unless noted.
Test [6] is described as follows: JC-1 mitochondrial signal, unstimulated HepG2 cells – cell-based, JC-1 fluorescence, 24 h, 100 nL compound, profiling panel (AID 1167). The conditions noted are these: HepG2 mitochondrial potential, higher = more signal.
The nature of test [7]: JC-1 mitochondrial signal, unstimulated adipocytes – cell-based, JC-1 fluorescence, 3T3-L1 adipocytes, 24 h, 100 nL compound, profiling panel (AID 1168). To be noted: JC-1 mitochondrial fluorescence; higher = more signal, called active from +8 up or from −8 down unless noted.
A short description of test [8]: JC-1 mitochondrial signal, unstimulated myeloma cells – cell-based, JC-1 fluorescence, RPMI8226, 24 h, 100 nL compound, profiling panel (AID 1169). The conditions noted are these: higher = more signal; RPMI8226 myeloma, JC-1 mitochondrial potential fluorescence, 24 h unless noted.
A short description of test [9]: JC-1 mitochondrial signal, unstimulated MM1S myeloma – cell-based, JC-1 fluorescence, 24 h, 100 nL compound, profiling panel (AID 1170). To be noted: MM1S mitochondrial potential, higher = more signal.
Test [10] can be described thus: resazurin metabolic signal in A549 cells – cell-based, resazurin fluorescence, 24 h, PK04 Diversity Set, profiling panel (AID 1171). The conditions noted are these: A549 viability; higher = more signal, called active from +8 up or from −8 down unless noted. For orientation: The colour change of resazurin is a common sign of viable cells or microbes.

Several values for one entry are separate records, joined by “and”; a condition that tells them apart may be missing. Equal entries are not always repeated. Activity calls are given as the source filed them.
Also: test concentration not given here.

`COc1cc2c(cc1O)C=[N+](C)CC2`: the z-score was 1.82 in test [1]; 0.775 in [2]; 0.496 in test [3]; -0.0896 in [4]; 0.245 in test [5]; 0.424 in [6]. The z-score in [7] was 0.964 (inactive); in [8] it was -0.0385; in [9] it was -0.635; in test [10] it was -1.52 (inactive).
Regarding `C=C(CC1(C(C)NP(=O)(c2ccccc2)c2ccccc2)CC1)c1ccccc1` (stereo not given), the z-score is -2.12 in [1]; 0.844 in test [2]; -1.07 in test [3]; -3.18 in [4]; -4.71 in [5]; -2.36 in test [6]. In addition, the z-score in [7] is -0.793 (inactive); in test [8], -0.819; in [9], -0.133; in test [10], 2.93 (inactive).
As to `C[C@H]1O[C@H]2C3=C(C(=O)[C@@H]4O[C@@H]4[C@@H]3O)[C@@H]1[C@@H]1[C@@H](C)OC=C3[C@@H](O)[C@H]4O[C@H]4C(=O)[C@]312`, the z-score in [1] was 0.767; in test [2], 0.439; in test [3] it was 0.0608; in test [4], -1.54; in [5], -0.168; in [6] it was -0.407. In addition, the z-score is 0.407 (inactive) in [7], 0.692 in test [8], -0.996 in test [9] and -0.831 (inactive) in test [10].
Turning to `C[C@@H]1Cc2c(cnc3c2CN(C)CC3)CO1`, the z-score was 0.298 in test [1]; 0.288 in test [2]; -0.153 in test [3]; -1.39 in test [4]; 0.089 in [5]; 0.389 in test [6]. Also, the z-score is 0.284 (inactive) in test [7], -0.258 in test [8], 0.677 in test [9] and 0.707 (inactive) in [10].
For the compound `COC(=O)[C@H]1[C@H](c2ccccc2)C(=O)[C@]2(O)c3ccccc3O[C@@]12c1ccccc1`, the z-score in test [1] is 0.594; in test [2] it was 0.833; in test [3], -0.0328; in [4], 0.391; in test [5], 0.001; in test [6], 0.338. Besides, the z-score in [7] is -0.113 (inactive); in test [8] it was 0.289; in test [9] it was -0.0594; in test [10] it was -1.73 (inactive).
In the case of `C=C(CC1(CNP(=O)(c2ccccc2)c2ccccc2)CC1)c1ccccc1`, the z-score is -1.21 in test [1]; -0.457 in test [2]; -1.36 in test [3]; -0.159 in test [4]; -0.614 in [5]; -1.41 in [6]. Moreover, the z-score in test [7] is -0.531 (inactive); in test [8], 0.29; in test [9], -0.987; in [10] it was 0.344 (inactive).
`OCc1ccc(C2=CC(c3cccs3)N(Cc3cccc(OC(F)(F)F)c3)CC2)cc1` (stereo not given): the z-score in test [1] was 1.08; in test [2] it was 0.314; in test [3], -0.65; in test [4], -2.61; in test [5] it was -0.633; in [6], -2.28. Further, the z-score in [7] is 0.0997 (inactive); in [8], -0.0311; in [9], 0.518; in [10] it was 0.439 (inactive).
For `c1ccc(-c2cc3c(nc2-c2ccccc2)CCNC3)cc1`, the z-score in test [1] is 0.765; in test [2] it was -0.106; in [3], 0.246; in test [4], 0.195; in [5], 0.145; in test [6] it was 0.506. Moreover, the z-score in test [7] is -0.239 (inactive); in test [8], 0.179; in test [9], -0.0254; in test [10], 0.983 (inactive).
Turning to `CC1N(P(=O)(c2ccccc2)c2ccccc2)CC(O)(c2ccccc2)CC12CC2` (stereo not given), the z-score in test [1] was -1.2 and -1.31; in test [2] it was -0.216 and -0.899; in [3] it was -1.5 and -1.05; in test [4], -0.187 and -0.545; in test [5], -1.7 and -1.4; in test [6] it was -0.722 and -1.02. Besides, the z-score in test [7] was -1.04 (inactive) and -1.11 (inactive); in test [8] it was 0.655 and -0.4; in test [9] it was -0.307 and -0.694; in test [10], 0.146 (inactive) and 1.49 (inactive).
With `OCc1ccc(C2=CC(C3CC3)N(Cc3sc4ccccc4c3Cl)CC2)cc1` (stereo not given), the z-score in [1] is -1.09; in test [2], 0.656; in test [3], -0.328; in test [4], -3.17; in [5], -3.29; in [6], 0.353. The z-score in test [7] is 0.501 (inactive); in [8] it was -0.913; in test [9], -0.434; in test [10], -0.497 (inactive).
For the compound `CCCc1cc2c(n1Cc1cccc(Cl)c1)C(C)C1CN(C(=O)c3ccccc3)C(C)(C(=O)OC)C21` (stereo not given), the z-score was -1.22 in [1]; -0.278 in [2]; 0.101 in [3]; -2.71 in test [4]; -4.69 in test [5]; 1.4 in [6]. Also, the z-score in test [7] is -1.82 (inactive); in test [8], -0.795; in [9], -1.61; in test [10], -0.474 (inactive).
With `CCCc1cc2c(n1CCO)C(C)C1CN(C(=O)c3ccccc3)C(C)(C(=O)OC)C21` (stereo not given), the z-score in test [1] was -0.981; in test [2], 0.348; in test [3] it was 0.436; in test [4] it was -1.38; in test [5], -0.875; in test [6], 0.156. In addition, the z-score is -0.962 (inactive) in test [7], 0.719 in test [8], -0.379 in [9] and -1.04 (inactive) in [10].
Turning to `CCCc1cc2c(n1Cc1ccco1)C(C)C1CN(C(=O)c3ccccc3)C(C)(C(=O)OC)C21` (stereo not given), the z-score was -0.136 in [1]; 0.227 in test [2]; -0.369 in test [3]; -3.24 in [4]; -2.66 in [5]; 2.35 in [6]. Moreover, the z-score in [7] was -1.5 (inactive); in [8], 0.228; in test [9], -1.53; in test [10] it was -1.36 (inactive).
As to `CCCC[C@@H]1C[C@H]1[C@@H](NP(=O)(c1ccccc1)c1ccccc1)c1ccc(Cl)cc1`, the z-score was -0.656 in test [1]; -1.31 in test [2]; -0.868 in [3]; -2.05 in test [4]; -4.62 in test [5]; -1.35 in test [6]. The z-score in [7] was -0.729 (inactive); in test [8] it was -0.861; in test [9] it was -1.11; in [10], 2.22 (inactive).
`COC(=O)[C@@]1(Cc2ccc(F)cc2)[C@H]2c3cc(C(=O)N(C)C)[nH]c3C[C@H]2CN1C(=O)c1ccccc1`: the z-score was -0.632 in [1]; -0.597 in test [2]; 0.337 in [3]; 0.334 in test [4]; -0.425 [setting not given] in test [5]; 0.174 in [6]. In addition, the z-score in test [7] is 0.0376 [setting not given] (inactive); in [8] it was -0.101 [setting not given]; in test [9], -0.872; in test [10], -0.868 [setting not given] (inactive).
Consider `CN1CCc2nc(CO)c(CO)cc2C1`, for which the z-score is 1.18 in test [1]; 0.593 in [2]; 0.0749 in test [3]; -1.02 in test [4]; 0.672 in test [5]; 0.302 in test [6]. Besides, the z-score is -0.23 (inactive) in [7], 0.38 in test [8], 1.04 in [9] and 0.515 (inactive) in test [10].
